# Results as given in PubChem BioAssay (NCATS).
# Values without a mark were called inactive. Inconclusive results are not listed. Where a call stands in place of a potency, no number is given. Calls of active or inactive are those of the source. Calls follow the shape of the dose curve; as a rule, active = well fitted curve in the direction sought with a large enough effect; inconclusive = small, poorly fitted or top-dose-only effect, or another doubt; inactive = no such curve, though single readings can be large; an effect the other way counts as inactive or inconclusive.
# Tests used:
# [1] = target: Phospholipid hydroperoxide glutathione peroxidase GPX4 (Homo sapiens) (UniProt P36969); assay: Primary qHTS Assay for Inhibitors of Recombinant Selenoprotein Glutathione Peroxidase 4 (GPX4) (AID 1845192); also: nearly all actives have a fitted effect of over 65% in size; as to activity change, negative = inhibition: series mostly up to about 50 µM
# Summary of the method: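 NADPH consumption followed by fluorescence at 340/450 nm, t=0 and after 15 min at room temperature. Reaction started with cumene hydroperoxide (0.5 mM final) after 30 min compound–GPX4 preincubation; final 200 nM GPX4, 100 nM GR, 1 mM GSH, 0.5 mM NADPH.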
# [2] = target: Luciferin 4-monooxygenase (Photinus pyralis) (UniProt P08659); assay: Primary firefly luciferase (FLuc) qHTS assay for identification of artifact compounds. (AID 1845220); also: nearly all actives have a fitted effect of over 60% in size; as to activity change, negative = inhibition: series mostly up to about 54 µM
# Summary of the method: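 FLuc 10 nM; luciferin 10 uM; ATP 10 uM; Tris-acetate pH 7.6, Mg-acetate 10 mM; 15 min RT preincubation; 5 min reaction; luminescence.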
# [3] = Primary fluorescence-based thiol-reactive (MSTI) qHTS assay for identification of artifact compounds. (AID 1845221); also: nearly all actives have a fitted effect of over 65% in size; also: potency is read from the fitted curve at half-maximal effect;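 as to activity change, negative = thiol reactive: series mostly up to about 54 µM; thiol-reactive compounds lower the probe fluorescence signal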
# Summary of the method: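 Thiol-reactive compounds detected by quenching of 4 uM MSTI fluorescence (525/598 nm) after 1 h room-temperature dark incubation in PBS pH 7.4, 2% DMSO. qHTS titration; percent inhibition Hill-fitted against Acetyl-MSTI/MSTI controls.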
# [4] = system: Nanoluciferase (engineered Oplophorus gracilirostris luciferase); assay: Primary Nanoluciferase (NLuc) qHTS assay for identification of artifact compounds. (AID 1845222);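 also: NLuc secreted into diluted conditioned medium of S16 cells; series mostly up to about 54 µM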
# Summary of the method: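 NLuc from S16 cell medium (1:55) plus test compounds, 15 min, room temperature. Luminescence after Nano-Glo (1:100) addition, 5 min.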
# [5] = Primary redox qHTS assay for identification of artifact compounds. (AID 1845223)
# Summary of the method: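 Redox-cycling detection via DTT (250 uM final) oxidation coupled to Amplex Red (25 uM)/HRP (250 mU/mL) in HBSS. 15 min preincubation plus 30 min after DTT, room temperature. Ex/Em 525/598 nm; 4-parameter Hill fit against DMSO and 10 uM DA3003.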
# Chain of Phospholipid hydroperoxide glutathione peroxidase GPX4 (Homo sapiens) (P36969 whole entry, looked up): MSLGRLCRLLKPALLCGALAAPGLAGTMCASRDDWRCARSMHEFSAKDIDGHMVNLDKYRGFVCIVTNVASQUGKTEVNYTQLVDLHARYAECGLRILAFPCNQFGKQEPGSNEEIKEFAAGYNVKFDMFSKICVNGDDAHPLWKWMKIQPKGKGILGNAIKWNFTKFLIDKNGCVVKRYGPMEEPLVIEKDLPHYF
SMILES,Potency [1],Potency [2],Potency [3],Potency [4],Potency [5],"activity change, negative = inhibition [2]","activity change, negative = thiol reactive [3]","activity, negative = inhibition [4]",redox activity (% of DA3003) [5]
CC(O)C(O)/C=C/C=C/C(=O)O[C@@H]1C=C2COC(=O)[C@]2(O)[C@@]2(C)CCCC(C)(C)C12 (stereo not given in full),inactive,inactive,inactive,inactive,inactive,–,–,–,–
Nc1ncnc2c1ncn2[C@H]1CCCO1,inactive,inactive,inactive,inactive,inactive,–,–,–,–
OC[C@H]1O[C@@H](Oc2ccc3c(c2)OC[C@H]2c4cc5c(cc4O[C@@H]32)OCO5)[C@H](O)[C@@H](O)[C@@H]1O,inactive,inactive,inactive,inactive,inactive,–,–,–,–
CC(c1c[nH]c2ccccc12)C(O)C(=O)O (stereo not given),inactive,inactive,10.6 µM (active),inactive,inactive,–,–,–,–
CC(=O)O[C@H](C[C@@H](C)[C@H]1C(=O)[C@H](O)[C@@]2(C)[C@@H]3CCC4C(C)(C)[C@@H](O[C@@H]5OC[C@H](O)[C@H](O)[C@H]5O)CC[C@@]45C[C@@]35CC[C@]12C)[C@@H]1OC1(C)C (stereo not given in full),inactive,inactive,inactive,inactive,inactive,–,–,–,–
C=CC1(C)CC(O)C2(CCC3C(C)(C(=O)O)CCCC3(C)C2=O)C1 (stereo not given),inactive,inactive,inactive,inactive,inactive,–,–,–,–
CC1CCC2(C(=O)OC3OC(CO)C(O)C(O)C3O)CCC3(C)C(=CCC4C5(C)CC(O)C(O)C(C)(C(=O)O)C5CCC43C)C2C1(C)O (stereo not given),inactive,inactive,inactive,inactive,inactive,–,–,–,–
CN1C(=O)c2ccccc2-n2c(nc3ccccc3c2=O)[C@@]12O[C@H]2c1ccccc1,inactive,inactive,inactive,inactive,inactive,–,–,–,–
COc1cc(C2OCC3C(c4ccc(OC5OC(CO)C(O)C(O)C5O)c(OC)c4)OCC23)ccc1O (stereo not given),inactive,inactive,inactive,inactive,inactive,–,–,–,–
CC1=C(CC(=O)O)c2cc(F)ccc2C1=Cc1ccc(S(C)(=O)=O)cc1,inactive,inactive,inactive,inactive,inactive,–,–,–,–
CC(=O)O[C@@]1(C)C[C@@H](O)[C@]2(O)C=CO[C@@H](O[C@@H]3O[C@H](CO)[C@@H](O)[C@H](O)[C@H]3O)[C@@H]21,inactive,inactive,inactive,inactive,inactive,–,–,–,–
CC(=O)NCCCCn1c2c(c3ccccc31)C(=O)NCC2,inactive,inactive,inactive,inactive,inactive,–,–,–,–
CC1CCC2(C(=O)OC3OC(COC4OC(CO)C(O)C(O)C4O)C(O)C(O)C3O)CCC3(C)C(=CCC4C5(C)CCC(O)C(C)(C(=O)O)C5CCC43C)C2C1(C)O (stereo not given),inactive,–,–,–,–,-4.02% [at 11.6 µM],18.5% [at 11.5 µM],3.18% [at 11.6 µM],2.59% [at 11.5 µM]
OCC1OC(Oc2cc(O)c3c(c2)OC(c2ccc(O)cc2)C(O)C3)C(O)C1O (stereo not given),inactive,inactive,inactive,inactive,inactive,–,–,–,–
CC1(C)OC(=O)C(OCC2CC2)=C1c1ccc(S(C)(=O)=O)cc1,inactive,inactive,inactive,inactive,inactive,–,–,–,–
CCCOc1ccn2c(C(C)=O)cc(-c3ccccc3S(C)(=O)=O)c2c1,inactive,inactive,inactive,inactive,inactive,–,–,–,–
COC(=O)[C@@]1(O)C=CC[C@@H]2[C@@]3(C)C[C@@H](c4ccoc4)OC(=O)[C@H]3CC[C@]21C,inactive,inactive,inactive,inactive,inactive,–,–,–,–
C=C1CC2(C(=O)O)CC1CCC2C1(C)CCCC2(C)C(=O)OC(O)C21 (stereo not given),inactive,inactive,inactive,inactive,inactive,–,–,–,–
COC(=O)[C@H](OC(C)=O)[C@H]1C(C)(C)C(=O)[C@H]2CC3=C4CC(=O)O[C@@H](c5ccoc5)[C@]4(C)CCC3[C@@]1(C)C2=O (stereo not given in full),inactive,inactive,inactive,inactive,inactive,–,–,–,–
CCCC(N[C@@H](C)C(=O)N1[C@H](C(=O)O)C[C@@H]2CCCC[C@@H]21)C(=O)OCC (stereo not given in full),inactive,inactive,inactive,inactive,inactive,–,–,–,–

SMILES,Potency [1],Potency [2],Potency [3],Potency [4],Potency [5],"activity change, negative = inhibition [2]","activity change, negative = thiol reactive [3]","activity, negative = inhibition [4]",redox activity (% of DA3003) [5]
CCOC(=O)Nc1nc2ccccc2[nH]1,inactive,inactive,inactive,inactive,inactive,–,–,–,–
C=C1CC23CC1(O)CCC2C1=CC2OC(=O)C(C)(C2O)C1C3C(=O)O (stereo not given),inactive,inactive,inactive,inactive,inactive,–,–,–,–
C=CC1C(O[C@@H]2O[C@H](CO)[C@@H](O)[C@H](O)[C@H]2O)OC=C(C(=O)OC)C1CC(=O)O (stereo not given in full),inactive,inactive,inactive,inactive,inactive,–,–,–,–
C=C1CCC[C@]2(C)C[C@]3(O)OC(=O)C(C)=C3C[C@@H]12,inactive,inactive,inactive,inactive,inactive,–,–,–,–
Cc1nnc(C(C)C)n1C1CC2CCC(C1)N2CCC(NC(=O)C1CCC(F)(F)CC1)c1ccccc1 (stereo not given),inactive,inactive,inactive,inactive,inactive,–,–,–,–
CC(C)[C@@H](C)/C=C/[C@@H](C)[C@H]1CC[C@H]2C3=CC=C4C[C@@H](O)CC[C@]4(C)[C@H]3CC[C@]12C,inactive,inactive,inactive,inactive,inactive,–,–,–,–
C[C@@H](OC(=O)/C=C/c1ccc(O)cc1)C1=C[C@]2(C=C[C@@H]3C(C(=O)O)=CO[C@@H](O[C@@H]4O[C@H](CO[C@@H]5O[C@H](CO)[C@@H](O)[C@H](O)[C@H]5O)[C@@H](O)[C@H](O)[C@H]4O)[C@@H]32)OC1=O,inactive,inactive,3.98 µM (active),inactive,inactive,–,–,–,–
CC1(C)CC[C@]2(C(=O)O[C@@H]3O[C@H](CO)[C@@H](O)[C@H](O)[C@H]3O)CC[C@]3(C)C(=CCC4[C@@]5(C)C[C@@H](O)[C@H](O)C(CO)(CO)C5CC[C@]43C)C2[C@@H]1O (stereo not given in full),inactive,inactive,inactive,inactive,inactive,–,–,–,–
FC(F)(F)c1cc(C(F)(F)F)c2ccc3nc(-c4nnco4)cn3c2n1,inactive,inactive,inactive,inactive,inactive,–,–,–,–
COC(=O)CC[C@@H](C)[C@H]1CC[C@H]2[C@@H]3CC(=O)[C@H]4C[C@H](OC(C)=O)CC[C@]4(C)[C@H]3CC[C@]12C,inactive,inactive,inactive,inactive,inactive,–,–,–,–
C/C(=C\CO)CC/C=C(\C)C(=O)O[C@H]1[C@H](OC2OC=C(C(=O)O)C3CCC(C)(O)C23)O[C@H](CO)[C@@H](O)[C@@H]1O (stereo not given in full),inactive,inactive,11.6 µM (active),inactive,inactive,–,–,–,–
CC(C)C1=CC2=CCC3[C@](C)(CCC[C@@]3(C)C(=O)O)C2CC1O (stereo not given in full),inactive,inactive,inactive,inactive,inactive,–,–,–,–
CCC(C)(O)C(O)C(=O)OCc1ccc(O[C@@H]2O[C@H](CO)[C@@H](O)[C@H](O)[C@H]2O)c(OC)c1 (stereo not given in full),inactive,inactive,inactive,inactive,inactive,–,–,–,–
COc1cc([C@H]2OC[C@]3(OC(C)=O)[C@@H](c4ccc(O[C@@H]5O[C@H](CO)[C@@H](O)[C@H](O)[C@H]5O)c(OC)c4)OC[C@H]23)ccc1O,inactive,inactive,inactive,inactive,inactive,–,–,–,–
C/C1=C\C[C@H](O[C@@H]2O[C@H](CO)[C@@H](O)[C@H](O)[C@H]2O)/C(C)=C/[C@H]2OC(=O)[C@H](C)[C@@H]2CC1,inactive,inactive,7.33 µM (active),inactive,inactive,–,–,–,–
CCC(=O)O[C@]1(C(=O)CCl)[C@@H](C)C[C@H]2[C@@H]3C[C@H](F)C4=CC(=O)C=C[C@]4(C)[C@@]3(F)[C@@H](O)C[C@@]21C,inactive,inactive,inactive,inactive,inactive,–,–,–,–
CCC1CC2C(C)=CC3CCCCC3C2(C)C2(OC(=O)C(C)(O)OC2=O)O1 (stereo not given),inactive,inactive,inactive,inactive,inactive,–,–,–,–
C[C@H]1[C@H](C)CC[C@]2(C(=O)O)CC[C@]3(C(=O)O)C(=CCC4[C@@]5(C)CC[C@H](O[C@@H]6O[C@H](C)[C@@H](O)[C@H](O)[C@H]6O)C(C)(C)C5CC[C@]43C)[C@H]12 (stereo not given in full),inactive,inactive,inactive,inactive,inactive,–,–,–,–
C=C1CC23CCC4[C@@](C)(CCC[C@@]4(C)C(=O)O)C2CCC1C3 (stereo not given in full),inactive,inactive,inactive,inactive,inactive,–,–,–,–
